High-throughput results (PubChem BioAssay)
Giardia kill = kills Giardia lamblia; Giardia lamblia trophozoite viability; activity change, % at 7.66 µM, hits read low; 0.15% of 340,000 active; AID 540267; in the data active = activity change below about -80%; inconclusive = between about -30% and that limit;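 also: parasites exposed to compound for two days anaerobically before the ATP read; % is scaled to controls: 0 for no effect and ±100 for the full control effect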
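ATP-content bioluminescence gauges trophozoite survival. Cells (100/well) receive compound and incubate anaerobically for 48 hrs at 37 deg C; detection reagent follows for 15-30 min at room temperature.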
Mito fusion yeast = inhibitors of mitochondrial division or activators of mitochondrial fusion; 0.23% of 320,000 active; Potency, µM (series often up to 46.1 µM), for inactives: at the highest dose growth rescue (activation), most hits filed as activators; S. cerevisiae fusion-defective mutant growth rescue, CellTiterGlo 48 h; also: potency is read from the fitted curve at half-maximal effect; % of control where 0% means no effect; nearly all actives have a fitted effect of over 45% in size
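Read-out: ATP-based luminescence (CellTiterGlo, 10 min ambient) reporting growth of fusion-defective ts yeast after 48 hours at 37C on glycerol/ethanol YPEG medium in the presence of compound.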
p53 reactivation = restores transcriptional activity of mutant p53. H1299 p53-A138V BP100-luciferase reporter, luminescence, 24 h. Potency, µM (highest dose often 92.2 µM), without a hit: at the highest dose activity change, positive = activation, actives largely listed as activators. 0.063% of 320,000 active. AID 504706; also: potency is read from the fitted curve at half-maximal effect; % of control where 0% means no effect; nearly all actives have a fitted effect of over 45% in size
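p53-null H1299 cells stably carrying temperature-sensitive p53-A138V and a BP100-luciferase reporter were pinned with compounds (4-point, 1:5 series) and held 24 hrs at 37 deg C. Luminescence was read 10 min after detection reagent.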
uPA surface inh = blocks generation of uPA at the cell surface. cell surface uPA generation assay, qHTS. Potency, µM (titrated, usually from 38.3 µM), for the others: top-dose activity change, negative = inhibition, most hits filed as inhibitors. 0.31% of 330,000 active; active = well fitted inhibition curve with a large enough effect; inconclusive = small, poorly fitted or top-dose-only effect; inactive = no such curve, though single readings can be large or run the other way; tested in mouse RAW 264.7 cells; also: potency is read from the fitted curve at half-maximal effect; % is scaled to controls: 0 for no effect and ±100 for the full control effect; nearly all actives have a fitted effect of over 55% in size
ClpP mod = qHTS Assay for Activators of ClpP; ATP-dependent Clp protease proteolytic subunit (Bacillus subtilis (strain 168)), P80244; purified B. subtilis ClpP, FRET peptide cleavage, 20 min; Potency, µM (series often up to 57.5 µM), for inactives: top-dose activity change, negative = active; 1.9% of 340,000 active; AID 651965, 2013; active = well fitted falling curve with a large enough effect; inconclusive = small, poorly fitted or top-dose-only effect; inactive = no such curve, though single readings can be large or run the other way; also: potency is read from the fitted curve at half-maximal effect; the source files actives as falling curves though it sought activators and does not explain the sign; nearly all actives have a fitted effect of over 65% in size
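FRET quenching reversal measured ClpP activation: 10 microg/mL B. subtilis ClpP at pH 8 with the FRET-FV decapeptide, read at 430 nm after 320 nm excitation. The 20-min minus 0-min signal was scaled between DMSO/no-enzyme wells and ADEP (5.8 microM final).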
B2AR arrestin = recruits beta-arrestin to the human beta2-adrenergic receptor | P07550 | beta-arrestin recruitment to beta2AR, cell-based reporter | Potency, µM (doses to about 46.1 µM), inactives show at the highest dose activation, actives largely listed as activators | 0.02% of 330,000 active | AID 492947;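 also: potency is read from the fitted curve at half-maximal effect; 0% = DMSO controls and full agonism = EC100 isoproterenol or metaproterenol; nearly all actives have a fitted effect of over 65% in size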
The depositor's hits bear a star; u = inconclusive; x = not tested or not shown. An excerpt weighted towards active compounds, which were near 2.1% of everything screened. Unless noted, calls follow the shape of the dose curve; as a rule, active = well fitted curve in the direction sought with a large enough effect; inconclusive = small, poorly fitted or top-dose-only effect, or another doubt; inactive = no such curve, though single readings can be large; an effect the other way counts as inactive or inconclusive.

SMILES | Giardia kill | Mito fusion yeast | p53 reactivation | uPA surface inh | ClpP mod | B2AR arrestin
COc1cc(C(=O)OCCc2cc3ccccc3c(=O)o2)cc(OC)c1OC | -1.9 | 17.6% | -11.3% | 1.12µM* | -4.3% | 0.1%
Cc1cccn2c(=O)c(C=Nc3ccc(Cl)cc3)c(NCCO)nc12 | -0.3 | -0.4% | -4.5% | x | 28.2µM* | -0.1%
COc1cc(OC)cc(C(=O)NCC(=O)OCC(=O)c2cc(C)n(Cc3ccco3)c2C)c1 | 6.6 | -0.1% | -0.3% | -23.4% | 10µM* | -0.4%
CCOc1ccc(C(=O)N2CC(=O)Nc3ccc(C)cc3C2c2ccc(F)cc2)cc1OCC (centres undefined) | x | x | x | x | -6.6% | x
O=C1CC(c2nc3ccccc3n2CCCCOc2ccccc2)CN1c1ccccc1Cl (centres undefined) | x | x | x | x | -9.2% | x
COc1ccc(CCNC(=O)c2cc(C3CC3)nc3c2cnn3C(C)C)cc1OC | -7.3 | 1.9% | -17.8% | 3.0% | -3.8% | -0.7%
CCN(CCCNC(=O)CSc1cc(=O)n(CC)c2ccccc12)c1cccc(C)c1 | x | x | x | x | -4.5% | x
O=C(c1cccn2c(=O)c3ccc(Cl)cc3nc12)N1CCN(Cc2ccc3c(c2)OCO3)CC1 | 38.4 | 1.7% | 2.1% | x | 22.4µM* | -1.1%
CCc1ccccc1NC(=O)Cn1nnc2sc3c(c2c1=O)CCC(C(C)(C)C)C3 (centres undefined) | x | x | x | x | -4.6% | x
CCOc1ccc(NC(=O)CSc2ncc3c(n2)-c2ccccc2N(Cc2ccccc2C)S3(=O)=O)cc1 | x | x | x | x | -0.7% | x
NC(=S)n1[nH]c(-c2ccc([N+](=O)[O-])cc2)c(N=Nc2ccc(Cl)cc2)c1=O | -1.6 | -0.5% | 0.1% | -4.3% | x | 15.8µM*
O=C(Nc1ccc2oc(=O)ccc2c1)c1ccco1 | -11.4 | -0.6% | 8.5% | -8.3% | 28.2µM* | 0.5%
O=C(NC(=C(Cl)Cl)S(=O)(=O)c1ccc(Cl)cc1)c1ccccc1 | -2.7 | -8.4% | -12.5% | 8.91µM* | -2.3% | 0.4%
CN(C)c1ccc(-c2nn3c(-c4ccccc4Cl)nnc3s2)cc1 | -0.2 | -0.6% | 0.1% | -6.9% | 15.8µM* | -0.2%
O=C(N/N=C(\c1ccccc1)c1ccccn1)c1ccccc1Cl | -7.8 | -5.7% | u | 9.3% | 8.91µM* | -0.8%
CC(=O)Oc1ccccc1C(=O)Oc1ccccc1C(=O)O | 36.1 | 1.2% | 4.6% | -7.4% | -9.8% | -0.3%
CC(C)n1ncc2c(C(=O)NCCc3ccc(S(N)(=O)=O)cc3)cc(C3CC3)nc21 | -1.3 | -15.7% | -6.9% | -6.2% | 31.6µM* | 0.0%
O=C(O)c1cnn(-c2nc(-c3ccc(Cl)cc3)cs2)c1C(F)(F)F | 3.6 | -0.8% | u | 2.0% | x | -0.3%
O=C(Nc1ccc(F)c(Cl)c1)Nc1c[nH]c(=O)[nH]c1=O | x | x | x | x | 1.1% | x
CCOC(=O)CCCSc1nnc(CCCCCN2C(=O)c3cccc4cccc(c34)C2=O)o1 | 12.5 | 1.6% | -27.7% | 3.6% | 28.2µM* | -0.7%
Cc1cc(Br)ccc1NC(=O)c1cc2c(s1)-c1ccccc1SC2 | x | x | x | x | 14.1µM* | x
Cc1cccc(NC(=O)c2cc(NC(=O)c3ccco3)ccc2N2CCCCC2)c1 | 2.1 | 2.8% | 6.0% | -1.3% | 17.8µM* | -0.4%
COC(=O)c1ccc(NC(=O)c2ccc(NS(=O)(=O)c3cccc4cccnc34)cc2)cc1 | -0.3 | 0.8% | 2.7% | -4.1% | x | -1.0%
CCCC[C@@H]1CCCO[C@@](C(=O)NCCN2CCOCC2)(C(F)(F)F)C1 | 6.4 | x | x | x | x | x
O=S(=O)(CC(CN1CCCCC1)N1CCCCC1)c1ccccc1 (centres undefined) | 6.3 | -29.0% | -11.0% | 8.91µM* | 1.2% | -0.5%
SMILES | Giardia kill | Mito fusion yeast | p53 reactivation | uPA surface inh | ClpP mod | B2AR arrestin
CC(C)Oc1ccc(CNC(=O)CN2C(=O)c3cccnc3Oc3ccc(Cl)cc32)cc1 | x | x | x | x | -2.8% | x
CCn1cc2nc(SCc3ccccc3F)n(Cc3ccc(C)cc3)c(=O)c2n1 | x | x | x | x | -2.2% | x
Cc1ccc(NC(C)C(=O)N/N=C/c2ccc([N+](=O)[O-])s2)cc1 (centres undefined) | -83.7* | -10.9% | -3.4% | -13.0% | x | -0.4%
Fc1ccc(CNc2ncnc3c2cnn3-c2ccccc2)cc1 | 2.2 | -7.7% | x | -1.9% | 35.5µM* | x
O=C(NCC(c1cccnc1)N1CCc2ccccc21)c1ccc(F)cc1 (centres undefined) | x | x | x | x | 1.1% | x
CC(CCc1ccccc1)NC(=O)/C=C/c1ccccc1 (centres undefined) | -1.7 | 4.9% | 2.9% | 11.2% | -1.6% | 0.5%
Cc1ccnc(NC(=O)c2ccccc2NC(=O)c2ccc(Cl)cc2Cl)c1 | -19.7 | -1.4% | -38.2% | 2.82µM* | -1.9% | 0.3%
COc1ccc(NC(=O)CN(C)C(=O)c2cc(-c3ccc(Cl)cc3)nc3ccccc23)cc1 | -9.5 | u | -4.0% | -1.9% | -1.7% | -0.2%
COC(=O)[C@@H]1[C@H]2SC(C)(C)[C@H](C(=O)OC)N2C(=O)N1Cc1cc2ccccc2n1S(=O)(=O)c1ccccc1 | x | x | x | x | -0.5% | x
Cc1ccc(-c2csc(NC(=O)c3ccc([N+](=O)[O-])o3)n2)cc1 | -95.3* | -16.5% | u | -2.6% | -1.0% | -0.7%
Cc1ccc(C)c(S(=O)(=O)c2nnn3c2nc(NCc2cccs2)c2sccc23)c1 | x | x | x | x | 28.2µM* | x
CCC(=O)Nc1ccc2c(c1)C(=O)N(C)C2=O | 14.2 | -1.3% | -2.3% | 2.8% | 28.2µM* | 0.2%
Cc1ccc(C)c(NC(=O)Cn2c(=O)nc(-c3ccccc3)c3ccccc32)c1 | x | x | x | x | -13.8% | x
O=[N+]([O-])c1cc(C=NN2CCCCCC2)ccc1Cl | -4.1 | x | x | -0.2% | 28.2µM* | x
CC(C)CCOc1ccc(-c2c(=O)n(OCc3ccc([N+](=O)[O-])cc3)c3ccccc3[n+]2[O-])cc1 | 7.8 | 1.5% | 0.8% | x | 2.0% | 0.1%
COc1cccc(C(=O)Nc2cccc(-c3ccc(N4CCOCC4)nn3)c2)c1 | 7.2 | -2.0% | 7.2% | 10µM* | 1.1% | 0.1%
CC(C)n1ncc2c(C(=O)Nc3cccc(C#N)c3)cc(C3CC3)nc21 | 8.3 | 15.8µM* | -13.8% | -23.5% | -5.4% | 0.0%
COc1ccc(-c2cc3nc(C)n(N)c(=O)c3s2)cc1 | u | -17.9% | -13.1% | 0.708µM* | 4.0% | -1.0%
O=C(Nc1ccc(N2CCCCC2)c(C(=O)O)c1)c1ccco1 | 2.8 | -0.2% | 10.8% | -5.1% | -0.9% | 0.2%
CCC1CCCCN1C(=O)c1ccc([N+](=O)[O-])o1 (centres undefined) | -97.0* | 11.4% | u | -5.1% | x | 0.2%
